Screen size: about 16,000 compounds; about 5,700 (36%) were called active. Roughly 24% stayed inconclusive and do not appear here. The list shows a part of the results. Unmarked numbers belong to inactive results. The call rests on the fitted dose curve; in most records, active means well fitted curve in the direction sought with a large enough effect; inconclusive means small, poorly fitted or top-dose-only effect, or effect the other way; inactive means no such curve, though single readings can be large or run the other way.
The molecules below were run against Cytochrome P450 1A2 (Homo sapiens) (UniProt P05177) (assay: Cytochrome panel assay with activity outcomes). Conditions: recombinant CYP, pro-luciferin dealkylation, luminescence, p450-cyp1a2; series mostly up to 57.1 µM; activity, negative = inhibition: at the top concentration.
Sequence of Cytochrome P450 1A2 (Homo sapiens) (P05177 whole entry, looked up): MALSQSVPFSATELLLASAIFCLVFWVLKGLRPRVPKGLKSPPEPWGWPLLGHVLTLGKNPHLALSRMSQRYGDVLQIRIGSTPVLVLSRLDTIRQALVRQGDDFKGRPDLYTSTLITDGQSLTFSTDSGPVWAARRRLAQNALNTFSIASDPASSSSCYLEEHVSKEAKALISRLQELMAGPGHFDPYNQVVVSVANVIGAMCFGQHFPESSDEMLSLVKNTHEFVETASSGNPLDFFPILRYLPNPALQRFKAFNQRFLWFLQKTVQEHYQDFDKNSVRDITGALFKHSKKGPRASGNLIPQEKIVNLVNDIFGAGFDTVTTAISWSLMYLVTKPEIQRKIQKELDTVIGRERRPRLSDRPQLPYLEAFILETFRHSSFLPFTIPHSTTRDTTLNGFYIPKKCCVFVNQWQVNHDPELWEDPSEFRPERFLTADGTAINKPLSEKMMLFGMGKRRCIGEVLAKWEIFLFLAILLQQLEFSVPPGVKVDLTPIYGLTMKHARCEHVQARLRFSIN
With `CCc1cc2c(nc1CC)CCN(CC/C(C)=N/O[C@@H](C)c1cc(-c3c(C)cc(C)cc3C)no1)C2` the activity, negative = inhibition was -8.6% [at 11.4 µM]. `O=C(O)c1cc2cc(Cc3cccnc3)ccc2o1` was tested, and the “activity, negative = inhibition” value was -13.4%. For `CCC(CC)C(=O)Nc1c2cnn(-c3ccccc3)c2nc(=O)n1-c1ccccc1`, the “activity, negative = inhibition” value was -18.6%. With `COCCn1c(=O)c(-c2cccs2)nc2cnc(Oc3ccc(OC)cc3)nc21` the AC50 was 2510 nM (active). For `Nc1ccc(S(=O)(=O)Nc2ccccn2)cc1`, the activity, negative = inhibition was -9.64% [at 25.6 µM]. Molecule `O=c1[nH]c(=O)n([C@@H]2C[C@H](O)[C@H](CO)O2)cc1C(F)(F)F` has an activity, negative = inhibition of -3.57% [at 25.6 µM]. In the case of `C[C@@H]1[C@H]2CC[C@@H]3[C@@H]4CC=C5C[C@@H](N(C)C)CC[C@]5(C)[C@@H]4CC[C@@]32CN1C`, the activity, negative = inhibition is reported as 6.72% [at 25.6 µM]. With `Cc1cccc(Nc2ccccc2C(=O)O)c1C` the AC50 was 5010 nM (active). `Cc1ccc2c(c1)N[C@H](c1ccc(C(=O)O)cc1)c1cccn1-2` was tested, and the AC50 was 794 nM (active). `COC(=O)[C@@]1(Cc2ccc(OC)cc2)[C@@H]2C(=CC(=O)[C@H]2CC(=O)C(=O)N2CCCC2)CN1C(=O)c1ccccc1` was tested, and the “activity, negative = inhibition” value was -15.6%. For `COc1ncc2nc(-c3ccc(F)cc3)c(=O)n(CCc3ccccc3)c2n1`, the AC50 was 398 nM (active). With `Cc1cc(N2CCOCC2)ncc1[N+](=O)[O-]` the AC50 was 10000 nM (active). For `CC(C)NC(=O)c1ccccc1NC(=O)/C=C/c1ccc([N+](=O)[O-])cc1`, the “activity, negative = inhibition” value was 10.2%. In the case of `COc1cc(OC)c(NC(=S)Nc2cccc(C(C)=O)c2)cc1Cl`, the AC50 is reported as 6310 nM (active). In the case of `COC(=O)C1=C(C)[C@@H](O)[C@@H](C)[C@H](c2c(OC)c(OC)c(C)c(OC)c2OC)O1`, the “activity, negative = inhibition” value is reported as -10.1% [at 11.4 µM]. In the case of `Fc1ccc2nc3[nH]c4ccccc4c3nc2c1`, the AC50 is reported as 1000 nM (active). With `CCCCCn1c(CN2CCN(c3cc(Cl)ccc3C)CC2)nc2c1c(=O)[nH]c(=O)n2C` the “activity, negative = inhibition” value was -2.23%. `Cn1c(=O)c(-c2cccc(Cl)c2)nc2cncnc21` was tested, and the AC50 was 501 nM (active). With `CN(C)c1nc(N)c(C(=O)N=C(N)N)nc1Cl` the AC50 was 1000 nM (active). For `Cc1cc(Cl)ccc1Oc1ncc(-c2ccc(Cl)cc2)cn1`, the AC50 was 794 nM (active). For `Cc1cccc(OC(=O)CN2C(=O)C3C4CCC(C4)C3C2=O)c1C` (configuration not stated), the AC50 was 12600 nM (active). `[N-]=[N+]=Nc1ccc(C(=O)CSC[C@@H](NC(=O)CC[C@@H](N)C(=O)O)C(=O)NCC(=O)O)cc1` was tested, and the “activity, negative = inhibition” value was -18.2%. For `O=[N+]([O-])c1ccc(N2CCC(=NOCc3ccc(Cl)cc3)CC2)cc1`, the “activity, negative = inhibition” value was -21.2%. `Cc1ccc(-c2ncccc2OC(=O)C23CC4CC(CC(C4)C2)C3)cc1` was tested, and the AC50 was 14100 nM (active). In the case of `CC(C)CN(C)c1nc(N)c(C(=O)N=C(N)N)nc1Cl`, the AC50 is reported as 794 nM (active). In the case of `O=C(c1cnccn1)N1CCC2(CC1)CCN(c1ccccc1)CC2`, the “activity, negative = inhibition” value is reported as -10.3%. Work on `COc1ccc(O[C@H]2C=C[C@@H](c3ccccc3)O[C@@H]2CO/N=C(\C)CCN2CCCCc3nc(C)c(C)cc32)cc1` yielded an activity, negative = inhibition of 0.173% [at 11.4 µM].
On the % scale 0 is the no-effect control and ±100 the full control effect.
